Over roughly 1,600 compounds, “Hit score” has its median near 0.13; the highest 2% begin near 0.46. Shown is part of a subset that was picked to be rich in the highest values.
test system: SARS-CoV-2; experiment: Antiviral activity against SARS-CoV-2 (USA-WA1/2020 strain) measured by imaging in HRCE cells at MOI 0.4 after 96 hrs (reported as hit score from 0-1 for on-disease vs off-disease activity: scores >0.6 considered hits); format: functional, Homo sapiens

SMILES | Hit score
C=C1CC[C@H](O)C/C1=C/C=C1\CCC[C@]2(C)[C@@H]([C@H](C)CCCC(C)(C)O)CC[C@@H]12 [CALCIFEDIOL ANHYDROUS] | 0.4579
CC(C)NCC(O)COc1ccc(CCOCC2CC2)cc1 (centres undefined) [BETAXOLOL] | 0.2742
CCCCC(F)(F)[C@@]1(O)CC[C@H]2[C@@H](CC(=O)[C@@H]2CCCCCCC(=O)O)O1 [LUBIPROSTONE] | 0.08446
CC(C)(C)NC[C@H](O)COc1nsnc1N1CCOCC1 [TIMOLOL] | 0.174
CCCCCC(=O)O[C@]1(C(C)=O)CC[C@H]2[C@@H]3CCC4=CC(=O)CC[C@]4(C)[C@H]3CC[C@@]21C [HYDROXYPROGESTERONE CAPROATE] | 0.1371
Cl.OC[C@H]1NC[C@@H](O)[C@@H](O)[C@@H]1O | 0.1457
CNC(=O)c1cccc(NC(=O)N2CCC(Oc3ccccc3Cl)CC2)c1 | 0.1005
CC(C)(C)NCC(O)COc1cc(Cl)ccc1Cl (centres undefined) [CLORANOLOL] | 0.4962
Cc1c(O)cccc1C(=O)N[C@@H](CSc1ccccc1)[C@H](O)CN1C[C@H]2CCCC[C@H]2C[C@H]1C(=O)NC(C)(C)C | 0.1621
O=C1NC(c2ccccc2)(c2ccccc2)C(=O)N1COP(=O)(O)O [FOSPHENYTOIN] | -0.01075
Nc1nc(=O)c2c([nH]1)NC[C@H](CNc1ccc(C(=O)N[C@@H](CCC(=O)O)C(=O)O)cc1)N2C=O [LEVOLEUCOVORIN] | 0.1157
CO[C@H]1C[C@@H]2CC[C@@H](C)[C@@](O)(O2)C(=O)C(=O)N2CCCC[C@H]2C(=O)O[C@H]([C@H](C)C[C@@H]2CC[C@@H](OCCO)[C@H](OC)C2)CC(=O)[C@H](C)/C=C(\C)[C@@H](O)[C@@H](OC)C(=O)[C@H](C)C[C@H](C)/C=C/C=C/C=C/1C [EVEROLIMUS] | 0.4984
CC(C)(C)NCC(O)COc1ccc(NC(=O)NC2CCCCC2)cc1 (centres undefined) [TALINOLOL] | 0.1441
CCCN[C@@H]1CCc2nc(N)sc2C1 [DEXPRAMIPEXOLE] | 0.07275
COc1cc2c(Oc3ccc4[nH]c(C)cc4c3F)ccnc2cc1OCC1(N)CC1 [CATEQUENTINIB] | 0.165
C#C[C@]1(OC(C)=O)CC[C@H]2[C@@H]3CCC4=CC(=O)CC[C@@H]4[C@H]3CC[C@@]21C [NORETHINDRONE ACETATE] | 0.06494
CCCN1CC(NS(=O)(=O)N(CC)CC)CC2Cc3c(O)cccc3CC21 (stereo not drawn) [QUINAGOLIDE] | 0.09123

SMILES | Hit score
O=c1ncnc2n([C@H]3O[C@@H](CO)[C@H](O)[C@@H]3O)[nH]cc1-2 [ALLOPURINOL RIBOSIDE] | 0.1953
COc1ccc2c3c1O[C@H]1C[C@@H](O)C=C[C@@]31CCN(C)C2 [GALANTAMINE] | 0.2532
C=C1/C(=C\C=C2/CCC[C@]3(C)[C@@H]([C@H](C)CC[C@@H](O)C(C)C)CC[C@@H]23)C[C@@H](O)C[C@@H]1O [TACALCITOL] | 0.4469
CCOC(=O)[C@H]1O[C@@H]1C(=O)N[C@@H](CC(C)C)C(=O)NCCC(C)C [ALOXISTATIN] | 0.7896
CCCCCCCCCCCC(=O)OCC(O)CO (stereo not drawn) [GLYCEROL MONOLAURATE] | 0.1728
CC(=O)O[C@]1(C(C)=O)CC[C@H]2[C@@H]3C=C(C)C4=CC(=O)CC[C@@H]4[C@H]3CC[C@@]21C [NOMEGESTROL ACETATE] | 0.2782
O=C(O)c1cccc(-c2noc(-c3ccccc3F)n2)c1 | 0.2151
C=C1[C@H](CO)[C@@H](O)C[C@@H]1n1cnc2c(=O)[nH]c(N)nc21.O | 0.1346
Brc1ccc(NC2C3CC4CC(C3)CC2C4)cc1 (centres undefined) | 0.3495
CC(C)OC(=O)[C@H](C)N[P@@](=O)(OC[C@H]1O[C@@H](n2ccc(=O)[nH]c2=O)[C@](C)(F)[C@@H]1O)Oc1ccccc1 | 0.2594
CO[C@H]1C[C@@H]2CC[C@@H](C)[C@@](O)(O2)C(=O)C(=O)N2CCCC[C@H]2C(=O)O[C@H]([C@H](C)C[C@@H]2CC[C@@H](OC(=O)C(C)(CO)CO)[C@H](OC)C2)CC(=O)[C@H](C)/C=C(\C)[C@@H](O)[C@@H](OC)C(=O)[C@H](C)C[C@H](C)/C=C/C=C/C=C/1C [TEMSIROLIMUS] | 0.4599
O=C(O)COCCN1CCN([C@H](c2ccccc2)c2ccc(Cl)cc2)CC1 [LEVOCETIRIZINE] | -0.05445
CC(C)(C)C(=O)OCC(=O)[C@H]1CC[C@H]2[C@@H]3CCC4=CC(=O)CC[C@]4(C)[C@H]3CC[C@]12C [DESOXYCORTICOSTERONE PIVALATE] | 0.2223
CC(C)NCC(O)COc1cccc2[nH]c3ccccc3c12 (stereo not drawn) [CARAZOLOL] | 0.4815
COC(=O)OCOc1c2n(ccc1=O)N([C@@H]1c3ccccc3SCc3c1ccc(F)c3F)[C@@H]1COCCN1C2=O [BALOXAVIR MARBOXIL] | 5.7e-05
CC1(C)S[C@@H]2[C@H](NC(=O)COc3ccccc3)C(=O)N2[C@H]1C(=O)O [PENICILLIN V] | 0.002553
O=C1[C@H]2CCCC[C@H]2C(=O)N1CCCCN1CCN(c2nsc3ccccc23)CC1 [PEROSPIRONE] | 0.1455

From ChEMBL document CHEMBL4303122, “Identification of potential treatments for COVID-19 through artificial intelligence-enabled phenomic analysis of human cells infected with SARS-CoV-2” (2020)
